The supplement of paper PMC10338343
± gives the standard deviation.

Columns and labels:
[1] = tested on: MILI (PIWIL2) piRISC loaded with piRNA #1 (26 nt); test: pre-steady-state target cleavage rate (min^-1); guide: piRNA #1 5'p-UGAGGUAGUAGGUUGUAUAGUAUCCA; higher = faster piRNA-guided slicing of the target; settings: auxiliary factor: 500 nM mouse GTSF1;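 also: 1 nM active piRISC with 0.1 nM target library at 33 °C single turnover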
Outline: (§1)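 A burst-and-steady-state fit was used to obtain the pre-steady-state cleavage rate. The input data were sequencing reads of uncleaved targets, normalised to depth and to weakly complementary targets, from a […] transcribed, DNA-blocked target RNA library mixed with 1 nM active affinity-purified piRISC holding one synthetic guide, with or without 500 nM GTSF1 partner protein, in HEPES–potassium acetate buffer at 33 °C for 0–8 or 0–960 min. Three trials were pooled and k3 was capped at 0.0001 min^-1.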

[2] = tested on: EfPiwi piRISC loaded with piRNA #1 (26 nt); test: pre-steady-state target cleavage rate (min^-1); auxiliary factor: 500 nM Ephydatia muelleri Gtsf1; guide: piRNA #1 5'p-UGAGGUAGUAGGUUGUAUAGUAUCCA; MIWI and MILI are mouse PIWI proteins and EfPiwi is from a freshwater sponge; tags in brackets are library labels; higher = faster piRNA-guided slicing of the target
Outline: as §1

| Sequence | pre-steady-state target cleavage rate [1] | pre-steady-state target cleavage rate [2] |
| --- | --- | --- |
| GGAGACCAUUCUAUACAACCUACUACCUCA | 0.136 ± 0.013 | 0.0597 ± 0.02 |
| GGAGAGGAUACUAACAACCUACUACCUCA | 0.181 ± 0.013 | 0.00812 ± 0.0046 |
| GGAGAGGAUACUAAACAACCUACUACCUCA | 0.174 ± 0.012 | 0.00787 ± 0.0036 |
| GGAGACCAUACUAUACAACCUACUACCUACA | 0.16 ± 0.018 | 0.00527 ± 0.0031 |
| GGAGACGAUACUAUACAACGUUCUACCUCA | 0.00469 ± 0.0024 | 0.00329 ± 0.0013 |
| GGAGACCUAACUAUACAACCUACUACCUA | 0.0998 ± 0.021 | 0.0706 ± 0.025 |
| GGAGACGAUACUAAACAACCUAGUACCUCA | 0.049 ± 0.0087 | 0.00281 ± 0.0023 |
| GGAGACCUAUCUAAUACAACCUACUACCUCA | 0.0342 ± 0.0069 | 0.00579 ± 0.004 |
| GGAGUGGAUACUAUUCAACGUACUACCUCA | 0.0305 ± 0.004 | 0.00373 ± 0.0014 |
| GGAGUGGAUACUAUUCUACCUACUACCUCA | 0.19 ± 0.011 | 0.00571 ± 0.0035 |
| GGAGUGGAUACUAUACAACCUACUACCUUA | 0.112 ± 0.011 | 0.276 ± 0.095 |
| GGAGACCUAUCUCUACAACCUACUACCUCA | 0.0688 ± 0.0068 | 0.00937 ± 0.0045 |
| GGAGAGAAUACUAUACAACCUACUACCUCA | 0.177 ± 0.01 | 0.0106 ± 0.0053 |
| GGAGACGAUACUAUACAACCUACUACAUCA | 0.0978 ± 0.015 | 0.0059 ± 0.0024 |
| GGAGACCAUACUAUACAAGCUAGUACCUCA | 0.0775 ± 0.016 | 0.0032 ± 0.0027 |
| GGAGAGGAUACUAUAGAACCUACUACCUGA | 0.0217 ± 0.005 | 0.00264 ± 0.0017 |
| GGAGACCAUACCAUACAACCUACUACCUCA | 0.157 ± 0.027 | 0.107 ± 0.044 |
| GGAGACCUUACUAUACAACCUACUACCGCA | 0.19 ± 0.022 | 0.00343 ± 0.0026 |
| GGAGAGCUAACUAUACAACCUACUACCUCA | 0.137 ± 0.018 | 0.00909 ± 0.0042 |
| GGAGACGAUACUAUACAACCUACUACCUCC [g2:g24:cont:t1C] | 0.182 ± 0.014 | 0.0508 ± 0.017 |
| GGAGACCAUACUAUACAACCUACUACCAGA | 0.169 ± 0.027 | 0.00458 ± 0.0019 |
| GGAGACCUUACUAUACCAACCUACUACCUCA | 0.00685 ± 0.0036 | 0.00457 ± 0.0029 |
| GGAGUGAAUACUAUACAACCUACUACCUCA | 0.175 ± 0.009 | 0.102 ± 0.037 |
| GGAGACCUAACUUUACAACCUAGUACCUCA | 0.0141 ± 0.0091 | 0.00417 ± 0.0038 |
| GGAGUCGAUACUAUUCAACCUACUACCUCA | 0.192 ± 0.012 | 0.00506 ± 0.0029 |
| GGAGAGGAUACUAGUACAACCUACUACCUCA | 0.079 ± 0.011 | 0.0114 ± 0.0064 |
| GGAGACCUUUCUAUACAACCUAGUACCUCA | 0.0267 ± 0.0078 | 0.00465 ± 0.0038 |

| Sequence | pre-steady-state target cleavage rate [1] | pre-steady-state target cleavage rate [2] |
| --- | --- | --- |
| GGAGACCUAACUAAUACAACCUACUACCUCA | 0.103 ± 0.025 | 0.0103 ± 0.0044 |
| GGAGAGCAUACUAUACAACCUAGUACCUCA | 0.0618 ± 0.013 | 0.00276 ± 0.0014 |
| GGAGACCUAACUCAUACAACCUACUACCUCA | 0.0742 ± 0.033 | 0.0159 ± 0.0089 |
| GGAGACGAUACUAUACAGCCUACUACCUCA | 0.16 ± 0.015 | 0.0104 ± 0.0039 |
| GGAGAGGAUACUAUACAACCUACUAGCUCA | 0.0627 ± 0.012 | 0.00484 ± 0.0019 |
| GGAGUGGAUACAAUACAACCUACUACGUCA | 0.0406 ± 0.0063 | 0.0038 ± 0.0016 |
| GGAGACCAUACUAUACAACCUACUACCUGCA | 0.213 ± 0.023 | 0.00318 ± 0.002 |
| GGAGACGAAACUAUACAAGCUACUACCUCA | 0.242 ± 0.02 | 0.00338 ± 0.0017 |
| GGAGACGAUUCUAUACAACCUACUUCCUCA | 0.0941 ± 0.016 | 0.00271 ± 0.0022 |
| GGAGACCUAACAUAUACAACCUACUACCUCA | 0.026 ± 0.012 | 0.0546 ± 0.02 |
| GGAGACGAUACUAUUACAACCUACUACCUCA | 0.172 ± 0.011 | 0.0508 ± 0.019 |
| GGAGAGGAUACUAUAGAACCUUCUACCUCA | 0.00389 ± 0.0026 | 0.003 ± 0.002 |
| GGAGACCUAUGAUAUGAACCUACUACCCCA | < 0.0001 | < 0.0001 |
| GGAGACCAUACUAUACAACCUAGUUCCUCA | 0.0546 ± 0.018 | 0.00549 ± 0.0029 |
| GGAGUGGGAUACUAUACAACCUACUACCUCA | 0.204 ± 0.011 | 0.143 ± 0.046 |
| GGAGACCUUACUAUACAACCUAUUACCUCA | 0.226 ± 0.019 | 0.0052 ± 0.0025 |
| GGAGACCUAACAAUACAACCUACUACCUCA | 0.0822 ± 0.019 | 0.00868 ± 0.0037 |
| GGAGACCUUACUAUACAACCUACUACCUACA | 0.109 ± 0.017 | 0.00473 ± 0.0031 |
| GGAGUGGAUACUAUGCAACCUACUACCUCA | 0.192 ± 0.009 | 0.09 ± 0.035 |
| GGAGUGGAUACUAUACAUCCUUCUACCUCA | 0.0293 ± 0.0033 | 0.00476 ± 0.0022 |
| GGAGACCAUACUAUACAACCUACUACCACA | 0.231 ± 0.029 | 0.00574 ± 0.002 |
| GGAGUGGAUUCUAUACAAGCUACUACCUCA | 0.228 ± 0.013 | 0.00371 ± 0.0019 |
| GGAGUGGAUACAAUACAACCUUCUACCUCA | 0.0111 ± 0.0024 | 0.00456 ± 0.0022 |
| GGAGUGGAUACUAUACAACCUACUACGCUCA | 0.111 ± 0.015 | 0.00482 ± 0.0021 |
| GGAGACGAUACUAUACAACCUAUUACCUCA | 0.219 ± 0.021 | 0.0146 ± 0.0053 |
| GGAGAGGUUACUAUACAAGCUACUACCUCA | 0.0739 ± 0.012 | 0.0046 ± 0.0021 |
| GGAGUGGAUUCUAUACAUCCUACUACCUCA | 0.299 ± 0.013 | 0.00479 ± 0.0026 |
